These results are taken from PubChem BioAssay (NCATS).

The nature of assay [1]: Primary qHTS for inhibitors of nuclear receptor binding SET domain protein 2 (NSD2) in an isogenic RCH-ACV NSD2 p.E1099K mutant (9B) (AID 1645876).
Assay [2] can be described thus: Primary qHTS for inhibitors of nuclear receptor binding SET domain protein 2 (NSD2) in an RCH-ACV wild type WT cells (2C) (AID 1645877).

Several values for one entry are separate records, joined by “and”; a condition that tells them apart may be missing. Identical values can stand only once. Results filed as inconclusive are left out. A number with no mark means an inactive call. Activity calls are given as the source filed them. The call rests on the fitted dose curve; in most records, active means well fitted curve in the direction sought with a large enough effect; inconclusive means small, poorly fitted or top-dose-only effect, or another doubt; inactive means no such curve, though single readings can be large; an effect the other way counts as inactive or inconclusive.
Further: nearly all actives have a fitted effect of over 70% in size.
On the % scale 0 is the no-effect control and ±100 the full control effect; potency means the concentration at half of the fitted maximal effect.

Take `COc1cc(/C=C/CO)cc(OC)c1O[C@@H]1O[C@H](CO[C@@H]2O[C@H](CO)[C@@H](O)[C@H](O)[C@H]2O)[C@@H](O)[C@H](O)[C@H]1O`: the Potency result in assay [1] and in assay [2] was “inactive” throughout.
With `CN(C)CCCCC(=O)Nc1ccc(NC(=S)NC(=O)c2ccc(C(C)(C)C)cc2)cc1`, the results for the Potency in assay [1] and in assay [2] were 1.83 µM (active) and 2.3 µM (active), respectively.
The corresponding values for `CC(=O)NC1C(OC(C)(C)C2CCC3(C)C=C(C4CCC5C4(C)CC(O)C4OC(C(C)(C)O)CCC45C)CCC3O2)OC(CO)C(O)C1O` (configuration not stated) are “inactive” and “inactive”.
With `Nc1ccc(/C=C/C(=O)NCc2cc3cc(-c4ccc(C(=O)N5CCC(F)(F)CC5)cc4)cc(-c4ccc(F)cc4)c3o2)cn1`, the Potency in assay [1] is 235 nM (active) and 231 nM (active); in assay [2], 332 nM (active) and 206 nM (active).
Take `C=C(C)C(=O)OC1C(OC(C)=O)/C(C=O)=C\CC/C(CO)=C/C2OC(=O)C(=C)C21` (configuration not stated): the values for the Potency in assay [1] and in assay [2] were 3.17 µM (active) and 1.42 µM (active), respectively.
On to `C=C(CO[C@@H]1O[C@H](CO[C@@H]2OC[C@](O)(CO)[C@H]2O)[C@@H](O)[C@H](O)[C@H]1O)C1Cc2cc(C(C)=O)ccc2O1` (some centres not stated), for which the Potency result in assay [1] and in assay [2] was “inactive” each time.
For the compound `CO/N=C(/C(=O)N[C@@H]1C(=O)N2C(C(=O)O)=C(Cn3ccc(=N)n3CCO)CS[C@H]12)c1csc(N)n1`, the Potency entry in assay [1] and in assay [2] was “inactive” throughout.
For the compound `CC1(C)CCC2(C(=O)OC3OC(CO)C(O)C(O)C3O)CCC3(C)C(=CCC4C5(C)CCC(OC6OC(C(=O)O)C(OC7OC(CO)C(O)C(O)C7O)C(OC7OC(CO)C(O)C(O)C7O)C6O)C(C)(C)C5CCC43C)C2C1` (configuration not stated), in assay [1], the activity change, negative = viability loss is -4.92% [at 9.23 µM]. Further, the activity change, negative = cell killing in assay [2] was -7.84% [at 9.23 µM].
For `C=C[C@]1(C)C=C2CCC3C(C)(CCC[C@@]3(C)C(=O)O)C2CC1` (some centres not stated), the Potency result in assay [1] and in assay [2] was “inactive” each time.
Consider `O=S(=O)(c1ccc(S(=O)(=O)n2cnc3ccccc32)cc1)N1CCCCCC1`, for which the Potency entry in assay [1] and in assay [2] was “inactive” throughout.
In the case of `OC[C@H]1O[C@@H](OCCc2ccc(O)cc2)[C@H](O[C@@H]2OC[C@](O)(CO)[C@H]2O)[C@@H](O)[C@@H]1O`, the Potency result in assay [1] and in assay [2] was “inactive” each time.
For the compound `CC(=O)OC[C@H]1O[C@H](O[C@]2(CO)O[C@H](CO)[C@@H](OC(=O)/C=C/c3ccccc3)[C@@H]2O)[C@H](O)[C@@H](O)[C@@H]1O`, the Potency result in assay [1] and in assay [2] was “inactive” in each case.
For `O=C(O)CC(=O)OC[C@H]1O[C@@H](Oc2ccc3c(c2)OC[C@H]2c4cc5c(cc4O[C@@H]32)OCO5)[C@H](O)[C@@H](O)[C@@H]1O`, the Potency entry in assay [1] and in assay [2] was “inactive” in each case.
With `[N-]=[N+]=N[C@]1(CO)O[C@@H](n2ccc(=O)[nH]c2=O)[C@@H](O)[C@@H]1O`, the Potency entry in assay [1] and in assay [2] was “inactive” in each case.
`CC1OC(OC2C(O)C(OC3CCC4(C)C(CCC5(C)C4CC=C4C6CC(C)(COC7OC(CO)C(O)C(O)C7O)CC(O)C6(C)CCC45C)C3(C)C)OC(C(=O)O)C2O)C(O)C(O)C1OC1OCC(O)C(O)C1O` (configuration not stated): in assay [1], the activity change, negative = viability loss is -10.7% [at 9.23 µM]. Moreover, in assay [2], the activity change, negative = cell killing was -2.6% [at 9.23 µM].
`CC1(C)CC[C@]2(C(=O)O[C@@H]3O[C@H](CO)[C@@H](O)[C@H](O)[C@H]3O)CC[C@]3(C)C(=CCC4[C@@]5(C)C[C@@H](O)[C@H](O)[C@](C)(C(=O)O)C5CC[C@]43C)C2C1O` (some centres not stated): the Potency entry in assay [1] and in assay [2] was “inactive” in each case.
Regarding `Cc1cc(C)nc(NS(=O)(=O)c2ccc(NC(=S)NC(=O)COc3ccc(Br)cc3Cl)cc2)n1`, the Potency entry in assay [1] and in assay [2] was “inactive” throughout.
As for `CC1=C(C(=O)O[C@@H]2O[C@H](COC3OCC(O)C(O)C3O)[C@@H](O)[C@H](O)[C@H]2O)C(C)(C)CCC1` (some centres not stated), the Potency result in assay [1] and in assay [2] was “inactive” each time.
Turning to `COCCOc1cnc2ccn([C@H](C)c3nnc4c(F)cc(-c5cnn(C)c5)cn34)c(=O)c2c1`, the Potency result in assay [1] and in assay [2] was “inactive” throughout.
As to `CC1=CC2/C=C(\C)CC[C@@H](O)[C@@H](O)[C@@H]3O[C@@H]3C(=O)[C@]23C(=O)N[C@@H](CC(C)C)[C@@H]3[C@@H]1C` (some centres not stated), the Potency result in assay [1] and in assay [2] was “inactive” in each case.
As to `C=C1C(O)CC2C(C(=O)O)=COC(O[C@@H]3O[C@H](COC(=O)/C=C/c4ccc(O)cc4)[C@@H](O)[C@H](O)[C@H]3O)C12` (some centres not stated), the Potency result in assay [1] and in assay [2] was “inactive” each time.
As for `CC(=O)OC[C@]12[C@H](OC(C)=O)C(=O)[C@@H]3[C@@H](OC(C)=O)[C@@]14O[C@@]3(C)COC(=O)c1cccnc1[C@@H](C)[C@H](C)C(=O)O[C@@H]([C@H](O)[C@@H]2OC(C)=O)[C@]4(C)O`, the Potency result in assay [1] and in assay [2] was “inactive” in each case.
Take `CC(=O)O[C@@H]1c2c(C)coc2C(=O)[C@@]23O[C@@H]2CC[C@H](C)[C@@]13C`: the Potency result in assay [1] and in assay [2] was “inactive” in each case.
For the compound `CC1=C(CCC(C)CC(=O)O)[C@@]2(C)CCCC(C)(C)C2CC1=O` (some centres not stated), the Potency result in assay [1] and in assay [2] was “inactive” throughout.
In the case of `C[C@H]1CC[C@@H]2N(C1)C[C@@H]1[C@H]([C@@H](O)[C@H](O)[C@]3(O)[C@H]1C[C@@]14OC5(O)[C@@H](C[C@@H](O)[C@@H]31)[C@]4(C)CC[C@@H]5O)[C@]2(C)O`, the Potency entry in assay [1] and in assay [2] was “inactive” in each case.
Regarding `COc1c2c(c(C)c3c1C(=O)OC3)OC1(C)CC(O)C34OC(OC)(CC(OC(C)=O)C3(C)C1C2)OC4(C)C` (configuration not stated), the Potency result in assay [1] and in assay [2] was “inactive” in each case.
